Measurements taken from PubChem BioAssay (EPA / NIEHS).
Records with an inconclusive call do not appear. The source made the active and inactive calls. Rule for the calls: active = hit-call score of the fitted dose curve at least 0.9, where 1 is the maximum; inconclusive = response in the unintended direction; inactive = score below 0.9.

Each compound was assayed against Estrogen receptor beta (Homo sapiens) (UniProt Q92731) (assay: OT_ER_ERbERb_0480: Odyssey Thera (OT) 8-hour HEK293T Protein-Complementation Assay for Estrogen Receptor-beta/-beta Homodimer (AID 2283357);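 note: active means signal gain over DMSO baseline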).
Chain of Estrogen receptor beta (Homo sapiens) (Q92731 whole entry, looked up, the tested form may be a part): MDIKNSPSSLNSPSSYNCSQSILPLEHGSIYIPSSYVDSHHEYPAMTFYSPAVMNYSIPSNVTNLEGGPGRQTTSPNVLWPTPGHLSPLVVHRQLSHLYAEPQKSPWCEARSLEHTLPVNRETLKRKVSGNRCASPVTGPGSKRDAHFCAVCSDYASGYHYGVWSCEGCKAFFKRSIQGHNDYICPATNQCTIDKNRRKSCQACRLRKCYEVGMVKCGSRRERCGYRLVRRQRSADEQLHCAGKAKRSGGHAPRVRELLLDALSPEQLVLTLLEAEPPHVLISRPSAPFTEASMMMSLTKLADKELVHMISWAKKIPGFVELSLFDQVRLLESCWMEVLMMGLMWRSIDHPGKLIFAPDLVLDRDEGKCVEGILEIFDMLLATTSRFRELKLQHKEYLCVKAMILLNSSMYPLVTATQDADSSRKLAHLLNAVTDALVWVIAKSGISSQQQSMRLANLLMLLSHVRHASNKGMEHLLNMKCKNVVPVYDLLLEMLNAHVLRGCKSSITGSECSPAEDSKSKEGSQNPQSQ
Outline: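 Readout: increase in mean fluorescence intensity (nucleus for agonists; nucleus plus cytoplasm for antagonists) relative to DMSO, from a reporter-fragment complementation of human ER-beta LBD homodimer in HEK293T cells dosed 8 hours.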
With `OCC(O)CO` the outcome was “inactive”. In the case of `CCNc1nc(NC(C)C)nc(SC)n1`, the outcome is reported as “inactive”. In the case of `CN(C)c1nc(=O)n(C2CCCCC2)c(=O)n1C`, the outcome is reported as “inactive”. With `C1CC2OC2CC1C1CO1` (stereo unspecified) the outcome was “inactive”. For `ClC1=C(Cl)[C@]2(Cl)[C@@H]3[C@@H](Cl)[C@H]4O[C@H]4[C@@H]3C1(Cl)C2(Cl)Cl`, the AC50 was 13.8 µM (active). With `CCC(C)c1cc([N+](=O)[O-])cc([N+](=O)[O-])c1O` (stereo unspecified) the outcome was “inactive”. `Cc1cccc(C)c1N` was tested, and the outcome was “inactive”. `c1ccc(-c2ccccc2)cc1` was tested, and the outcome was “inactive”. With `Nn1cnnc1` the outcome was “inactive”. For `O=C(N[C@H]1CN2CCC1CC2)c1cc2ccoc2cn1`, the outcome was “inactive”. In the case of `O=S(=O)(O)C(F)(F)C(F)(F)C(F)(F)C(F)(F)F`, the outcome is reported as “inactive”. In the case of `O=C(NC(=O)c1c(F)cccc1F)Nc1cc(Cl)c(OC(F)(F)C(F)F)c(Cl)c1`, the outcome is reported as “inactive”. With `CC#Cc1cc(C)nc(Nc2ccccc2)n1` the outcome was “inactive”. `CCC(C)(CC)c1cc(NC(=O)c2c(OC)cccc2OC)on1` was tested, and the outcome was “inactive”. With `Cc1ccccc1O` the outcome was “inactive”. For `Cc1ccc(O)c(C)c1`, the outcome was “inactive”. For `CN(C)CCO`, the outcome was “inactive”. In the case of `CC(C)C(=O)OCC(C)(C)C(OC(=O)C(C)C)C(C)C` (stereo unspecified), the outcome is reported as “inactive”. For `CCCN(CCC)N=O`, the outcome was “inactive”.

The compounds below were run against human Peroxisome Proliferator-activated Receptor alpha (PPARa), PPARA (gene 5465) (UniProt Q07869) (assay: NVS_NR_hPPARa: NovaScreen (NVS) Nuclear Receptor Binding Assay for human Peroxisome Proliferator-activated Receptor alpha (PPARa) (AID 2283359);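 note: activity means loss of TR-FRET signal versus DMSO baseline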).
Chain of human Peroxisome Proliferator-activated Receptor alpha (PPARa), PPARA (gene 5465) (Q07869 whole entry, looked up): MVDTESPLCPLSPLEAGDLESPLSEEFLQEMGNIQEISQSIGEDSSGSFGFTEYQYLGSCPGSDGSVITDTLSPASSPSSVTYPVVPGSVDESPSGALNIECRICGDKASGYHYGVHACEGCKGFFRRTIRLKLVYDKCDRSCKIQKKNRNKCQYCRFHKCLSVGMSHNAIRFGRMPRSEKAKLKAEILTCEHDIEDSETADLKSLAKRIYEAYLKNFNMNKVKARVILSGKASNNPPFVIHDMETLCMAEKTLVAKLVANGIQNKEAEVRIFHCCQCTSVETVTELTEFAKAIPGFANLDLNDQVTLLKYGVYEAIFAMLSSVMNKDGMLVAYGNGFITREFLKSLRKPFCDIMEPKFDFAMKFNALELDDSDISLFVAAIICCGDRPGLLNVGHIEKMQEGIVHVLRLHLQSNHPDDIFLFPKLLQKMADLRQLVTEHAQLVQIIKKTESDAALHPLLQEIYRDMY
Outline: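 Cell-free binding assay with extracted human protein, read by TR-FRET 1 h after chemical dosing. Loss of signal relative to DMSO baseline indicates binding. Primary screen used duplicate single concentration (25 uM); actives followed up in concentration series.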
With `OCC(O)CO` the outcome was “inactive”. With `Cc1cc2c3c(c1)C(c1ccccc1)=N[C@@H](NC(=O)c1ccncc1)C(=O)N3CC2` the outcome was “inactive”. For `O=S(=O)(O)C(F)(F)C(F)(F)C(F)(F)C(F)(F)F`, the outcome was “inactive”. For `c1cc2ccc3cccc4ccc(c1)c2c34`, the outcome was “inactive”. For `Cc1ccc(O)c(C)c1`, the outcome was “inactive”. In the case of `CCCN(CCC)N=O`, the outcome is reported as “inactive”.

These compounds were tested against PGR (gene 5241) (UniProt P06401) (assay: NVS_NR_hPR: NovaScreen (NVS) Nuclear Receptor Binding Assay for human Progestron Receptor (PR) (AID 2283360);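 note: active means loss of bound radioligand signal versus DMSO baseline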).
Chain of PGR (gene 5241) (P06401 whole entry, looked up): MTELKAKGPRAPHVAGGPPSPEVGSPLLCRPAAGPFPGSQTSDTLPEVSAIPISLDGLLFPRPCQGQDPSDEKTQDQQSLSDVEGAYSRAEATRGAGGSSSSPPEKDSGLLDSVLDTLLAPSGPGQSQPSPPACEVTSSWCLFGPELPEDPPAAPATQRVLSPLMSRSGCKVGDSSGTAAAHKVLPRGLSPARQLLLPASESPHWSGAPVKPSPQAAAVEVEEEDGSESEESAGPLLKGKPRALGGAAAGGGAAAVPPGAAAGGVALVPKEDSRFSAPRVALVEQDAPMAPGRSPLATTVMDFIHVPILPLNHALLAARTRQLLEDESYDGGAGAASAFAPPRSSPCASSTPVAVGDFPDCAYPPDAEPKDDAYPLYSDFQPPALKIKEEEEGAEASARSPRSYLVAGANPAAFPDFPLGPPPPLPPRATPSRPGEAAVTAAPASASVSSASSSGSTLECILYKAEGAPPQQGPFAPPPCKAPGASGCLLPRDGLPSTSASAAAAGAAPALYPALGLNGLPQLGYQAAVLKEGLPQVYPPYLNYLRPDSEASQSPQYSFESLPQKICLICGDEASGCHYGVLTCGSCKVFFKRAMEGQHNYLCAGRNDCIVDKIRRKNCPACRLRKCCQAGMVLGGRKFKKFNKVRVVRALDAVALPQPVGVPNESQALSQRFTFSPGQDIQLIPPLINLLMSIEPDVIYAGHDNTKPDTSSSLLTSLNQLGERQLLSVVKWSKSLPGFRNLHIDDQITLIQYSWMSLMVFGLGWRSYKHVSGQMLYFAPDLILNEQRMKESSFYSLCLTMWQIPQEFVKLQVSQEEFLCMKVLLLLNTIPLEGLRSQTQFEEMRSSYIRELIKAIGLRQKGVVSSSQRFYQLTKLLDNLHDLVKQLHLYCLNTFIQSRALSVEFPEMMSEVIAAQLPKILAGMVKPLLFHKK
Outline: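 T47D-derived receptor preparation, cell-free, with tritiated or iodinated radioligand displacement measured by scintillation 18 h post-dosing. Single 25 uM duplicate screen, then concentration series; signal loss relative to DMSO.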
For `Cc1ccccc1[N+](=O)[O-]`, the outcome was “inactive”. `O=C(N[C@H]1CN2CCC1CC2)c1cc2ccoc2cn1` was tested, and the outcome was “inactive”. In the case of `Cc1ccc(O)c(C)c1`, the outcome is reported as “inactive”.

These compounds were tested against Retinoic acid receptor alpha (Homo sapiens) (UniProt P10276) (assay: NVS_NR_hRARa_Agonist: NovaScreen (NVS) Nuclear Receptor Binding Assay for human Retinoic Acid Alpha Receptor Agonism (RAR) (AID 2283361)).
Chain of Retinoic acid receptor alpha (Homo sapiens) (P10276 whole entry, looked up): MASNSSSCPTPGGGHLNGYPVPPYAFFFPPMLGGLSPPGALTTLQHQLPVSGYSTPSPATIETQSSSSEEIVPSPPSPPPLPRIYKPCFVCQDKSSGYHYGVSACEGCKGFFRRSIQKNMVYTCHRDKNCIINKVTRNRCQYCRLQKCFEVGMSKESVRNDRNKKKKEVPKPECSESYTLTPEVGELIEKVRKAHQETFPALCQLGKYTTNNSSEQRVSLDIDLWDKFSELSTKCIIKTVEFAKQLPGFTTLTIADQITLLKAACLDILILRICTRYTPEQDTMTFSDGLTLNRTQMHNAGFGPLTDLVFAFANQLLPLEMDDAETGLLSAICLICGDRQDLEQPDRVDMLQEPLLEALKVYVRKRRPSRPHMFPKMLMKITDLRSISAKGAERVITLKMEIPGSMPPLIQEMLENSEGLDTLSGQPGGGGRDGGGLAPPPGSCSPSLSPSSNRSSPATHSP
Description: NVS_NR_hRARa_Agonist is a biochemical, single-readout assay that uses extracted gene-proteins in a cell-free assay. Measurements were taken 2 hours after chemical dosing in a 384-well plate.NVS_NR_hRARa_Agonist is one of one assay component(s) measured or calculated from the NVS_NR_hRARa_Agonist assay. It is designed to make measurements of fluorescent resonance energy transfer, a form of binding reporter, as detected with fluorescent resonance energy transfer signals by Time-Resolved Fluorescence Resonance Energy Transfer (TR-FRET) technology.Data from the assay component NVS_NR_hRARa_Agonist was analyzed into 1 assay endpoint. This assay endpoint, NVS_NR_hRARa_Agonist, was analyzed in the positive analysis fitting direction relative to DMSO as the negative control and baseline of activity. Using a type of binding reporter, gain-of-signal activity can be used to understand changes in the binding as they relate to the gene RARA. Furthermore, this assay endpoint can be referred to as a primary readout, because the performed assay has only produced 1 assay endpoint. To generalize the intended target to other relatable targets, this assay endpoint is annotated to the nuclear receptor intended target family, where the subfamily is non-steroidal.
Binding assays used specific radioligands (tritiated, iodinated) with non-radioactive competitive displacement ligands in agonist or antagonist protocols (as indicated) and various reference compounds and inhibitors to titrate specific binding to receptors and transporters. Most enzyme assays (CYPs, kinases, phosphatases, proteases, HDACs) used recombinant protein and specific substrates (fluorescence mostly, some colorimetric and radioactive) and inhibitors, followed by a biochemical separation of substrate and product. All assays for the biochemical HTS were initially run in duplicate at a single concentration (10 uM for CYP450 assays and 25 uM for all others). […] Each assay was run with positive and negative controls, and concurrent controls on every plate. The follow-up (secondary) screen tested active chemical-pairs in concentration series, as well as a few additional assays not tested in the primary screen, some selected negative inactives, and several cases re-run in the concentration series for confirmatory purposes.
`ClC1=C(Cl)[C@]2(Cl)[C@@H]3[C@@H]4C[C@@H]([C@H]5O[C@@H]45)[C@@H]3[C@@]1(Cl)C2(Cl)Cl` was tested, and the outcome was “inactive”. For `CC1=C2C[C@H]3[C@@H](CC=C4C[C@@H](O)CC[C@@]43C)[C@@H]2CC[C@]12O[C@@H]1C[C@H](C)CN[C@H]1[C@H]2C`, the outcome was “inactive”. With `COS(=O)(=O)OC` the outcome was “inactive”.
